Rows were chosen to be rich in hits. Some 5.9% of all compounds tested hit in one or more screens of this group.
RORgamma inh = inhibitors of mouse ROR gamma transcriptional activity; Potency, µM (doses to about 53.6 µM), without a hit: at the top dose activity change, negative = inhibition, hits mostly inhibitors; hit rate 5.4% among 310,000; AID 2551; Drosophila S2 Gal4-RORgamma UAS-luciferase reporter, 20 h; note: % is set by controls: 0 for no effect and ±100 for the full control effect; nearly all actives have a fitted effect of over 60% in size
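ROR gamma transcriptional activity was tracked as Gal4-UAS luciferase output in stably transfected Drosophila Schneider cells, with compound added 1 hr before 700 uM copper sulfate induction and a 20 hr ambient-temperature incubation.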
GLP1R ag = GLP-1 receptor (human) agonism. AID 624172. HEK293 GLP-1R CRE-luciferase, luminescence, 4-6 h; cells express a hypersensitive GLP-1R form. hit rate 0.007% among 380,000. P43220. Potency, µM (doses to about 45.6 µM), without a hit: at the highest dose activation, usual class: activators; note: % of control where 0% means no effect
Target sequence (P43220 whole entry, looked up): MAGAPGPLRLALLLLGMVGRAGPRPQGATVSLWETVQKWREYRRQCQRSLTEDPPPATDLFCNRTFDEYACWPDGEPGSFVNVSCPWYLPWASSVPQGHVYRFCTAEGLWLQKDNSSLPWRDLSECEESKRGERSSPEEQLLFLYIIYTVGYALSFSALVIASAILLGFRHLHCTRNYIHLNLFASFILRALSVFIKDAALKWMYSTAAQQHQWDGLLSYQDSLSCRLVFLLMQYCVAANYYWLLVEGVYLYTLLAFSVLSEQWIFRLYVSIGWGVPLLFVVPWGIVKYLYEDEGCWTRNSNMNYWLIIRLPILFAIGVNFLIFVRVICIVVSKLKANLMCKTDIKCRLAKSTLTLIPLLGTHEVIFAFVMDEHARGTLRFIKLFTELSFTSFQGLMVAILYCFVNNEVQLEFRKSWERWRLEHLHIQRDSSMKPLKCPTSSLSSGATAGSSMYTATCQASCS
GLP1R cytotox = cytotoxic in the GLP-1 receptor inverse agonist counter-screen | HEK293 cAMP-luciferase reporter cells, luminescence, 24 h | Potency, µM (titrated, usually from 38.3 µM), without a hit: at the highest dose activity change, negative = inhibition, most hits filed as inhibitors | hit rate 0.13% among 410,000 | AID 624418;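 note: loss of luciferase light is scored as toxicity; % is set by controls: 0 for no effect and ±100 for the full control effect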
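Compound-treated cells are incubated 24 hr at 37 deg C under 5% CO2 after a 12 hour attachment period, then luciferase detection reagent is added and luminescence is measured following 12 min at room temperature; lowered signal indicates toxicity.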
Gal4-VP16 FLuc = inhibits Gal4-VP16 luciferase reporter, ROR gamma counter-screen; Drosophila S2 Gal4-VP16 UAS-luciferase, luminescence, 20 h; Potency, µM (top dose mostly 53.6 µM), without a hit: at the highest dose activity, negative = inhibition, usual class: inhibitors; hit rate 3.5% among 310,000;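 note: Gal4-VP16 expression switched on by copper sulfate through the metallothionein promoter; % is set by controls: 0 for no effect and ±100 for the full control effect; nearly all actives have a fitted effect of over 50% in size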
GLP1R inv ag = GLP-1 receptor (human) inverse agonism; P43220; HEK293 GLP-1R CRE-luciferase, luminescence, 24 h; GLP-1R form is constitutively active; Potency, µM (titrated, usually from 38.3 µM), inactives show at the highest dose activity change, negative = inhibition, most hits filed as inhibitors; hit rate 1.6% among 410,000; AID 624417; note: % is set by controls: 0 for no effect and ±100 for the full control effect; nearly all actives have a fitted effect of over 55% in size
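GLP-1R inverse agonism mode: basal reporter luminescence in engineered HEK293 cells measured after one day of compound exposure at 37 deg C, with a 12 min room-temperature detection step.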
An asterisk follows results filed as active; ? = inconclusive; / = not tested or not shown; ! = not active in a repeat; [ ] = dose if it differs, or a comment. Calls come from the whole dose curve; as a rule, active = well fitted curve in the direction sought with a large enough effect; inconclusive = small, poorly fitted or top-dose-only effect, or another doubt; inactive = no such curve, though single readings can be large; an effect the other way counts as inactive or inconclusive. Potency is the fitted concentration of half-maximal effect.

SMILES	RORgamma inh	GLP1R ag	GLP1R cytotox	Gal4-VP16 FLuc	GLP1R inv ag
O=C(Cn1nnc(-c2ccccc2)n1)N/N=C/c1cc([N+](=O)[O-])ccc1O	-4.4%	14.6%	1.8%	-26.0%	5.9%
Cc1ccc(COc2ccsc2-c2n[nH]c(=S)n2C)cc1	2.82µM*	-9.3%	-13.9%	7.08µM*	10.1%
Cc1cccc(NC(=O)N2CCC(c3nc4ccccc4o3)CC2)c1	26.8%	4.1%	-27.1%	5.2%	0.0%
CCOc1ccc(/C=N/n2c(C3CCCCC3)n[nH]c2=S)cc1	3.98µM*	0.8%	-0.8%	?	?
Cc1ccc(S(=O)(=O)N2CCN(c3ncnc4sccc34)CC2)cc1C	/	1.7%	7.7%	/	32.0%
COc1ccc(/C(N)=N/OC(=O)c2ccco2)cc1	7.94µM*	-3.5%	-1.1%	10µM*	-19.0%
CC(=O)Nc1c(C)nn(-c2ccccc2)c1N1CCC(C(=O)Nc2ccc(F)cc2Cl)CC1	/	/	3.3%	/	21.2%
CCOc1ccc(N(CC)S(=O)(=O)N2CCCC(C(=O)Nc3ccc(OC)c(Cl)c3)C2)cc1 (stereo unspecified)	/	/	0.4%	/	-4.2%
COc1ccc(C)cc1NC(=O)C1CCC(CNS(=O)(=O)c2ccc3c(c2)CCCC(=O)N3)CC1 (stereo unspecified)	/	/	10.5%	/	-10.3%
Cc1cccn2c(=O)c(/C=C(\C#N)c3nc4ccccc4n3C)c(Oc3ccc(Cl)cc3)nc12	/	/	258.7%	/	9.6%
COc1ccc(CN(C)Cc2nc3scc(-c4ccccc4)c3c(=O)[nH]2)cc1OC	1.41µM*	0.0%	?	2.51µM*	-15.0%
S=c1[nH]nc(-c2ccncc2)n1/N=C/C(Cl)=C\c1ccccc1	?	-3.4%	?	?	-9.0%
Fc1ccc(/C=N/n2c(C3CCCCC3)n[nH]c2=S)cc1	3.55µM*	10.5%	-9.5%	7.94µM*	-27.2%
Nc1nccc(/C=C/c2c(F)cccc2Cl)n1	-25.7%	7.7%	2.7%	-5.4%[10 µM]	4.6%
COC(=O)NC(/C=C/c1ccccc1)C(C(C)=O)C(=O)OC (stereo unspecified)	-2.6%	/	/	-18.4%	/
CC(C)C(NC(=O)c1ccco1)C(=O)NCC(c1ccco1)N1CCCCC1 (stereo unspecified)	-4.5%	-3.2%	-0.2%	0.0%	2.9%
Cc1ccc(C)c(NC(=O)c2cc(S(=O)(=O)N3CCCc4ccccc43)ccc2F)c1	/	/	2.9%	/	?
CN(C)CCCN(Cc1ccccc1)C(=S)Nc1ccc(F)c(Cl)c1	-4.4%	0.5%	?	9.4%	1.78µM*
COc1ccc(C(C(=O)NC2CCCC2)N(C(=O)c2ccoc2C)c2ccc(C)c(C)c2)cc1 (stereo unspecified)	31.7%	9.4%	-7.5%	-8.3%	10µM*
Cc1oc2ncn(C)c(=O)c2c1C(=O)N1CCN(c2ccc(Cl)cc2)CC1	/	/	-5.7%	/	14.4%
C/C(=N\NC(=O)c1nnn(-c2nonc2N)c1-c1cccs1)c1ccc(C)cc1	-39.4%	-4.0%	-10.5%	-26.2%	-10.8%
CC(C)(C)C(=O)Nc1nc(-c2ccc3c(c2)OCO3)cs1	-10.9%	-4.4%	6.4%	27.9%	10µM*
CCc1nnc(NC(=O)c2nc(SCc3ccccc3F)ncc2Cl)s1	/	/	-3.4%	/	2.1%
COc1ccc(O[C@H]2C=C[C@@H](c3ccccc3)O[C@H]2COC(=O)CC/C(C)=N\OC[C@@H](C)[C@H](OCc2ccccc2)C(C)C)cc1	16.4%[10 µM]	/	/	-2.7%[10 µM]	/
COc1ccc(CCNC(=S)c2ccccc2)cc1OC	?	-0.4%	-6.2%	15.8µM*	?
SMILES	RORgamma inh	GLP1R ag	GLP1R cytotox	Gal4-VP16 FLuc	GLP1R inv ag
COc1ccc(-c2cccc(C3C4C=CCCC4(C)C(=O)N3Cc3ccccc3)c2)cc1 (stereo unspecified)	-8.0%	/	/	-25.0%	/
CCOC(=O)C1CCCN(C(=S)Nc2cc(C)cc(C)c2)C1 (stereo unspecified)	11.2µM*	13.3%	2.3%	?	5.3%
COc1cc(OC)c(NC(=O)C(Cc2ccccc2)NS(=O)(=O)c2cccc3nsnc23)cc1Cl (stereo unspecified)	/	/	2.3%	/	3.0%
CN(C)C(=S)Nc1ccc2ccccc2c1	15.8µM*	9.6%	?	?	-21.1%
CC(=O)Nc1ccc(NC(=S)NC(=O)c2oc3ccccc3c2C)cc1	14.2%	-0.4%	-14.8%	-8.0%	5.7%
O=C(CNC(=O)c1ccc(F)cc1)N/N=C/c1cc(Br)ccc1OC(=O)/C=C/c1ccco1	5.01µM*	-1.8%	-5.0%	?	?
COc1cc(NC(=O)O[C@@H]2C(=O)c3cc(Br)ccc3O[C@H]2c2ccc3c(c2)OCO3)cc(OC)c1OC	-8.9%	/	/	-2.6%	/
O=c1c2cnn(-c3ccc(F)cc3)c2ncn1Cc1ccccc1Cl	/	/	0.5%	/	1.3%
CCS(=O)(=O)c1c([N+](=O)[O-])ncn1C	?	-4.5%	-29.8%	10µM*	-4.8%
COc1ccc(-c2ccc(C)cc2)cc1[C@H]1[C@@H]2C=CCC[C@@]2(C)C(=O)N1Cc1ccccc1	?	5.5%	0.7%	-6.8%	10µM*
O=c1c(-c2ccc(F)c(F)c2)nc2cncnc2n1Cc1ccccc1	6.0%	/	/	-16.2%	/
CN(C)c1nc(NCc2ccccc2)nc(N/N=C/c2ccc3c(c2)OCO3)n1	7.94µM*	1.5%	?	?	10µM*
S=c1[nH]nc(-c2ccccc2)n1/N=C/c1cccc(Cl)c1	5.62µM*	-2.5%	-12.0%	4.47µM*	-15.5%
CC1(C)C(c2cccs2)=[N+]([O-])C2(CCCCC/C2=N\NC(N)=S)N1O (stereo unspecified)	0.631µM*	-10.6%	-15.9%	6.1%	-2.8%
COc1ccccc1NS(=O)(=O)c1ccc(C)c(C(=O)NC2CCN(Cc3ccccc3)CC2)c1	/	-11.7%	-2.5%	/	11.2µM*

Screens: PubChem BioAssay, National Center for Advancing Translational Sciences (NCATS)
